A short description of test [1]: yeast TOR pathway RPL19A-GFP modulators, primary screen, cell-based, S. cerevisiae, multiplex flow cytometry (AID 1862; in the data active = percent of DMSO control GFP below about 86%;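 note: lower values mimic rapamycin by blocking the RPL19A rise seen in DMSO cells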). Conditions: S. cerevisiae RPL19A-GFP strain, flow cytometry fluorescence, 3 h; at 10 µM; stronger effect = lower value.
Test [2] can be described thus: modulators of MEP2-GFP levels in yeast, primary screen, S. cerevisiae, multiplex flow cytometry (AID 1867).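 Note: median GFP channel fluorescence of barcode-gated MEP2-GFP cells measured by flow cytometry.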 The settings on record: S. cerevisiae MEP2-GFP strain, 3 h, at 10 µM, stronger effect = higher value, 100% means same as DMSO wells. On the technique in general: A flow cytometer gives signals particle by particle.
A short description of test [3]: modulators of CIT2-GFP expression in yeast, primary screen, S. cerevisiae, GFP fusion, multiplex flow cytometry (AID 1870;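 active = percent response above a set limit, the screen-wide mean plus 3 SD, cut at about 130% in these data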;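 note: barcoded CIT2-GFP strain pooled with four other GFP strains with rapamycin as positive control; median GFP fluorescence per well over plate mean of DMSO wells so 100% = DMSO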). The settings on record: 3 h, at 10 µM, stronger effect = higher value.
A short description of test [4]: modulators of LAP4-GFP expression in yeast, primary screen, S. cerevisiae, multiplex flow cytometry (AID 1873;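 active = GFP signal, as percent of the solvent control, above the screen mean plus 3 SD, about 149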). The settings on record: 3 h, at 10 µM, stronger effect = higher value.
A short description of test [5]: modulators of AGP1-GFP expression in yeast TOR pathway, primary screen, cell-based, multiplex flow cytometry, S. cerevisiae (AID 1887;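 active = GFP signal above the screen-wide mean plus 3 SD, that is over about 124.5% of the solvent control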;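 note: AGP1-GFP fusion strain of S. cerevisiae within a five-strain barcoded multiplex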). The settings on record: 3 h, at 10 µM, stronger effect = higher value.
Test [6] is described as follows: inhibitors of CD8+ T cell-vesicle binding, pilot screen, LFA-1/ICAM-1 modulator project, MLPCN validation set, flow cytometry (AID 2523;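 active = response below a set limit, under 55% cells CD8-positive and vesicle-bound, and CD8 cells' 90th-percentile brightness under 279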;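 for vesicle binding response: mean PE anti-B7-1 fluorescence of CD8+ cells relative to row control; 100% = QL9-loaded vesicles with DMSO vehicle in the same plate row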). The settings on record: 2C mouse CD8+ T cells, at 7 µM, stronger effect = lower value; double positive events: measured here: CD8+/vesicle+ event percentage.
Test [7] addresses Integrin beta-1 (Homo sapiens) + Integrin alpha-4 (Homo sapiens) (UniProt P13612+P05556). As to the kind of experiment: inhibition of HUTS-21 binding to VLA-4, pilot screen, VLA-4 allosteric modulator project, U937 cells, HUTS-21 mAb, flow cytometry, validation set (AID 2674;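 active = inhibition above 50%, about 3 SD of the validation set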;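 note: antibody binding induced by the VLA-4 ligand LDV present at three times its Kd; 0% = LDV ligand with antibody and no compound and 100% = antibody without LDV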). The settings on record: HUTS-21 LIBS mAb binding, at 6.7 µM, stronger effect = higher value, binding induced by LDV ligand.

Test [8] addresses Beta-adrenergic receptor kinase 1 (Homo sapiens) (UniProt P25098). Briefly: GRK2 binders displacing RNA aptamer, biochemical, validation, human GRK2, bead flow cytometry (AID 488806;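 active = aptamer binding inhibition above 30%, about 3 SD of noise from non-fluorescent compounds; inactive = inhibition at or below 30%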). Conditions: bead-bound GRK2, FAM-aptamer displacement, at 10 µM, stronger effect = higher value.
The target in test [9] is Beta-2 adrenergic receptor (Homo sapiens) (UniProt P07550). As to the kind of experiment: beta2AR agonists driving receptor internalization, pilot screen, cell-based, FAP fluorogen, flow cytometry, validation set (AID 504459;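 active = percent response above 42, roughly 3 SD of non-fluorescent test compounds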;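 note: agonist-driven loss of surface beta2AR via internalization measured by FAP dye flow cytometry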). Conditions: Am2.2-beta2AR cells, FAP surface receptor flow cytometry; at 10 µM; stronger effect = higher value.
Test [10] has as its target AP-2 complex subunit beta (Homo sapiens) (UniProt P63010). Briefly: inhibitors of arrestin peptide binding to AP2, pilot screen, biochemical, validation set, GST-AP2 beads, flow cytometry (AID 504541;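 active = inhibition above 54%, about 3 SD of non-fluorescent compounds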;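 note: AP2 carries R879A mutation and is captured from E. coli lysate; bead-bound FITC arrestin peptide fluorescence measuring arrestin peptide binding to AP2; 0% = DMSO wells and 100% = excess unlabeled arrestin peptide control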). The settings on record: FITC arrestin peptide, at 10 µM, stronger effect = higher value, AP2 beta2 appendage fragment, R879A mutant.
Test [11] in a line: yeast V-ATPase proton transport modulators, S. cerevisiae, pHLuorin, HTS validation (AID 504600; in the data active = response above about 15%;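 note: plate controls were DMSO for no effect and reference compound for full effect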). Conditions: S. cerevisiae pHLuorin cytosolic pH, at 10 µM, stronger effect = higher value.
Test [12] relates to anti-desmoglein-3 scFv antibody binding to human DSG3. Briefly: inhibitors of anti-DSG3 scFv binding to DSG3, pilot screen, biochemical, validation compound set, bead-based, flow cytometry (AID 588368;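 active = binding below the plate cutoff, the plate median minus 3 SD, with a reading above zero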;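 note: signal is the median channel fluorescence of bead-bound GFP antibody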). The settings on record: Protein G beads, DSG3-Fc, scFv-GFP binding, at 10 µM, stronger effect = lower value.
Test [13] in a line: inhibitors of fungal efflux pumps CDR1, CDR2, MDR1, pilot screen, validation compound set, multiplex, phenotypic (AID 588506;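 active = efflux inhibition above 0.42, the validation set average plus 4 SD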;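 note: Nile Red retained in cells so higher fluorescence means more efflux inhibition; 0 = negative control wells and 1 = enniatin B 25 µM full block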). Conditions: S. cerevisiae pump-expressing triplex, Nile Red efflux flow cytometry; at 10 µM; stronger effect = higher value; the pumps come from Candida albicans.
Test [14] addresses ATP-binding cassette sub-family B member 6 (Homo sapiens) (UniProt Q9NP58). As to the kind of experiment: ABCB6 transporter inhibitors, pilot screen, K562-ABCB6 cells, flow cytometry, validation set (AID 588550;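 active = inhibition above the screen-wide mean plus 3 SD, about 51%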;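 note: 0% = DMSO wells and 100% = benzethonium chloride 70 µM positive control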). The settings on record: K562-ABCB6 porphyrin accumulation, 1 h, at 10 µM, stronger effect = higher value.
The nature of test [15]: promoters of myeloid differentiation in arrested cells, primary screen, cell-based, GFP/MAC1 double positive, flow cytometry, validation set (AID 588685;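 active = differentiation response of at least 50%, scaled between solvent and reference control, from cells with both markers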;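 note: compound exposure lasts four days before antibody staining and flow analysis; 0% = DMSO wells and 100% = 5 µM fulvestrant positive control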). Conditions: ER-HoxA9 marrow cells, stronger effect = higher value, normalized: vehicle 0, fulvestrant 100.
A short description of test [16]: RPL19A-GFP modulators, yeast TOR pathway, confirmation, cell-based, S. cerevisiae, flow cytometry, cherry picks, mother/daughter gates (AID 2270;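 active = GFP response below 50% of the DMSO control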). Conditions: S. cerevisiae RPL19A-GFP strain, 3 h, at 10 µM, stronger effect = lower value, 100 = same GFP as DMSO wells.
Test [17] is described as follows: LAP4-GFP expression modulators in yeast, confirmation, cell-based, cherry picks, flow cytometry, mother/daughter gates (AID 2271;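 active = GFP response above 150% of the DMSO control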;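 note: ratio of sample to DMSO plate mean so 100% equals DMSO level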). The settings on record: S. cerevisiae LAP4-GFP strain, 3 h, at 10 µM, stronger effect = higher value, 100 means same as DMSO control.
Test [18] is described as follows: modulators of MEP2-GFP levels in yeast, confirmation, S. cerevisiae, flow cytometry GFP, cherry picks (AID 2272;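 active = GFP response above 150% of the DMSO control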;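 note: ratio of well signal to plate DMSO mean so 100% equals DMSO level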). Conditions: S. cerevisiae MEP2-GFP strain, 3 h, at 10 µM, stronger effect = higher value.
Test [19] is described as follows: modulators of CIT2-GFP expression in yeast, confirmation, S. cerevisiae, GFP fusion, cherry picks, mother/daughter gates (AID 2274;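 active = GFP response above 150% of the DMSO level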). Conditions: S. cerevisiae CIT2-GFP strain, flow cytometry, 3 h, at 10 µM, stronger effect = higher value.
Test [20] can be described thus: superoxide lowering in aged yeast cells, pilot screen, validation compound set (AID 2706;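 active = superoxide response below 65% of plate, a cut near 3 SD across the whole screen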;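 note: yeast exposed to compound for one week at 30 degrees C before staining; 100% = mean of all compound wells on the same plate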). The settings on record: S. cerevisiae aging, superoxide DHE fluorescence; at 10 µM, stronger effect = lower value.
Setting [21] is: measured here: daughter cell gate.
Where [22] appears, read: measured here: mother cell gate.

The structures appear in SMILES notation. Results filed as inconclusive are left out. Active and inactive are the calls of the source.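 Rule for the calls, unless noted: active = GFP response, as percent of the DMSO control, above the screen-wide mean plus 3 SD, about 139; inconclusive = no response measured because the compound's own fluorescence interfered; inactive = the rest.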

4 compounds from PubChem BioAssay can be followed below.

A word on the inhibition: it is the relative decrease from the control value, in per cent.

Sequence of Beta-2 adrenergic receptor (Homo sapiens) (P07550 whole entry, looked up): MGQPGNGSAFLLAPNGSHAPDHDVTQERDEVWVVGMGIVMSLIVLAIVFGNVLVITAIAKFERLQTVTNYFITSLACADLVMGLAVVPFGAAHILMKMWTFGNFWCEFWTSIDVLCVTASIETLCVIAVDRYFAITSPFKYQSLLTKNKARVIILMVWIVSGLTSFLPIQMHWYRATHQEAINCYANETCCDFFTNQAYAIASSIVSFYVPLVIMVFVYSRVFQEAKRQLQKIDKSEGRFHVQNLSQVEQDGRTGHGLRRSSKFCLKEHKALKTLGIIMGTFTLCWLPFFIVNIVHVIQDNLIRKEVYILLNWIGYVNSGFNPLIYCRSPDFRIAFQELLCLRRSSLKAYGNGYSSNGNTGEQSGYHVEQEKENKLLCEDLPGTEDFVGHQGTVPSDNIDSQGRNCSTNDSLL
Sequence of Integrin beta-1 (Homo sapiens) + Integrin alpha-4 (Homo sapiens) (P05556 whole entry, looked up): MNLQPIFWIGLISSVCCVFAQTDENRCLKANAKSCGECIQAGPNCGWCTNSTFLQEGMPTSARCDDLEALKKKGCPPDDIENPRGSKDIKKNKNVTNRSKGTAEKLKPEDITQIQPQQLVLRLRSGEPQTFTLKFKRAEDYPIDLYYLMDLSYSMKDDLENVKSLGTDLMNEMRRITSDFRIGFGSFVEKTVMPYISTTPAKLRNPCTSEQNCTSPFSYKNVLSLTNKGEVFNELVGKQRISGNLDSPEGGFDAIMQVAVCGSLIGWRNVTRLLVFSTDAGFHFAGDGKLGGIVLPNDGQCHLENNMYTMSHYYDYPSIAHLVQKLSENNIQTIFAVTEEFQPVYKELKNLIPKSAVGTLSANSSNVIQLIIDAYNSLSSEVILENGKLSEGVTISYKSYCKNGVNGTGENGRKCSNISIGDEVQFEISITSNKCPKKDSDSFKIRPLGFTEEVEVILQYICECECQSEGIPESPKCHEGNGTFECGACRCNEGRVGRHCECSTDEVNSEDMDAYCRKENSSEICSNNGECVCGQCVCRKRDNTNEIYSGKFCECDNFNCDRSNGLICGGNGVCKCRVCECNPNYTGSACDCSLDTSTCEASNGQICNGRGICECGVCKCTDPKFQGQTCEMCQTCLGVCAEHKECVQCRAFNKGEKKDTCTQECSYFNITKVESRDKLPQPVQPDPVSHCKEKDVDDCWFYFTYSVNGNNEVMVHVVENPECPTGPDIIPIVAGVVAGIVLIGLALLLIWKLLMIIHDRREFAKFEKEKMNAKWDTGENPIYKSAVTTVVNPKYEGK
Sequence of Integrin beta-1 (Homo sapiens) + Integrin alpha-4 (Homo sapiens) (P13612 whole entry, looked up): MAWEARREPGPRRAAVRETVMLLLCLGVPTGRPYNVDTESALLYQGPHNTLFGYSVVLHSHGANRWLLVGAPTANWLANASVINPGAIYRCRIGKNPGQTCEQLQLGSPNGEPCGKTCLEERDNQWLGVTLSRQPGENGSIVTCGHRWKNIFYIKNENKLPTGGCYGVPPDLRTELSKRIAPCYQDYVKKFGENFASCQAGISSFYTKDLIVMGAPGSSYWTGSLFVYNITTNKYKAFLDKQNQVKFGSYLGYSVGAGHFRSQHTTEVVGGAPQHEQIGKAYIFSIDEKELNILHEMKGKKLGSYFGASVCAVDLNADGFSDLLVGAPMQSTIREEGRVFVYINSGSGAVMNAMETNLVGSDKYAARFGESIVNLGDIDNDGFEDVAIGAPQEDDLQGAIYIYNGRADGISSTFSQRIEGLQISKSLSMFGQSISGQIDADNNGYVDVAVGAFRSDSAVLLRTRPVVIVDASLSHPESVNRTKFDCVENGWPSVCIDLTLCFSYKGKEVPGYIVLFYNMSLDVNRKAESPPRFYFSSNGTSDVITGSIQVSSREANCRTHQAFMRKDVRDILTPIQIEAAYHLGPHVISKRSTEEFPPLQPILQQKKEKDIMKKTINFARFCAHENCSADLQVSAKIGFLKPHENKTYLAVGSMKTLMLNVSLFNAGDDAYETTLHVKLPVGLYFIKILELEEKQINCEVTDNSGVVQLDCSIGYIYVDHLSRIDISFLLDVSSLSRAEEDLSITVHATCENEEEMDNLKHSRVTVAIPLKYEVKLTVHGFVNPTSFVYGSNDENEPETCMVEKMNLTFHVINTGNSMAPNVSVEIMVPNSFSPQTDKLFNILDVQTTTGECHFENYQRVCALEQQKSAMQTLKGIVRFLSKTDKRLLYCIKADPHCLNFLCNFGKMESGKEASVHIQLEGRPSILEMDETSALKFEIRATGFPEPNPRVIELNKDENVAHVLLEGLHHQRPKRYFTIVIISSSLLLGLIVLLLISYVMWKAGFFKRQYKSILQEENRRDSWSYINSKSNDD
Sequence of AP-2 complex subunit beta (Homo sapiens) (P63010 whole entry, looked up, the tested form may be a part, one chain of several): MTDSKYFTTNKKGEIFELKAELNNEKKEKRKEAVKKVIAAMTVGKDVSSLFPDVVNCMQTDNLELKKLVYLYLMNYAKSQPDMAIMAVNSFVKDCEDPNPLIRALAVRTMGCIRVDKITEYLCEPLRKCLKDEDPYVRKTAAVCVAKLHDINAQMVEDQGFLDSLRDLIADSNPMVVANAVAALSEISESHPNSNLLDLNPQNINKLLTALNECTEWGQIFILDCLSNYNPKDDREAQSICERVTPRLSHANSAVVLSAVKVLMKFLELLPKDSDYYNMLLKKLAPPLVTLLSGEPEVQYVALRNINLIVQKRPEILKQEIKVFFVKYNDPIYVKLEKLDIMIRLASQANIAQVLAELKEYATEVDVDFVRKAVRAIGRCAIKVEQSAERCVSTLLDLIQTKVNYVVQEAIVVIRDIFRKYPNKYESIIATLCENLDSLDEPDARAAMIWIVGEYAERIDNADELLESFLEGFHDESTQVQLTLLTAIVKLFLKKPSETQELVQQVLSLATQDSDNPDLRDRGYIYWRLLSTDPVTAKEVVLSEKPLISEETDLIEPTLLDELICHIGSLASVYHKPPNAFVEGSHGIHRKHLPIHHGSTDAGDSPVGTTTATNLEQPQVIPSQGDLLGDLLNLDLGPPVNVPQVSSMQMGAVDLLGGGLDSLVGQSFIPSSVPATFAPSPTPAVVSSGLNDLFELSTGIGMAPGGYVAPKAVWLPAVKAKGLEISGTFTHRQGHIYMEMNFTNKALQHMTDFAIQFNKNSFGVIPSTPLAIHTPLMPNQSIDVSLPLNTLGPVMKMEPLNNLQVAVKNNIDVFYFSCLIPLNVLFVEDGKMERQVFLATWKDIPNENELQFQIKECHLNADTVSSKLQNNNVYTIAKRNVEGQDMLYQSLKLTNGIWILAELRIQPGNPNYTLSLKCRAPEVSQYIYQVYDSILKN
Sequence of Beta-adrenergic receptor kinase 1 (Homo sapiens) (P25098 whole entry, looked up): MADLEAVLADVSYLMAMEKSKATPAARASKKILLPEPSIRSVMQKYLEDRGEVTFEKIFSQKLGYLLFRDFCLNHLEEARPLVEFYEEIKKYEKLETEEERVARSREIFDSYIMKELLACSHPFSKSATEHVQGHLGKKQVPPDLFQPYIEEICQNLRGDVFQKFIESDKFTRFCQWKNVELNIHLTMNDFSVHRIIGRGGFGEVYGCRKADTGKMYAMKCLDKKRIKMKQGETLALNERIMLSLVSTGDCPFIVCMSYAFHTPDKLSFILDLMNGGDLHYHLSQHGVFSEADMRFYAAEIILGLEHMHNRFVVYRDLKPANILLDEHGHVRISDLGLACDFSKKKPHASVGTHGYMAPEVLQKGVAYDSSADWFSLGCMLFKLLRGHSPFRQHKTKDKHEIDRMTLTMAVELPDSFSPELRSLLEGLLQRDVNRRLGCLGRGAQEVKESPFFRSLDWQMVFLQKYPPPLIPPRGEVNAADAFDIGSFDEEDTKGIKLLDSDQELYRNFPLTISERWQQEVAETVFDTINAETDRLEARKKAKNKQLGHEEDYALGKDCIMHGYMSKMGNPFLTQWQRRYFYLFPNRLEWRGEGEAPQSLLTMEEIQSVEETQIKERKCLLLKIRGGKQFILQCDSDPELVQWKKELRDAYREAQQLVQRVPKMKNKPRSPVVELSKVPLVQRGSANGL
Sequence of ATP-binding cassette sub-family B member 6 (Homo sapiens) (Q9NP58 whole entry, looked up): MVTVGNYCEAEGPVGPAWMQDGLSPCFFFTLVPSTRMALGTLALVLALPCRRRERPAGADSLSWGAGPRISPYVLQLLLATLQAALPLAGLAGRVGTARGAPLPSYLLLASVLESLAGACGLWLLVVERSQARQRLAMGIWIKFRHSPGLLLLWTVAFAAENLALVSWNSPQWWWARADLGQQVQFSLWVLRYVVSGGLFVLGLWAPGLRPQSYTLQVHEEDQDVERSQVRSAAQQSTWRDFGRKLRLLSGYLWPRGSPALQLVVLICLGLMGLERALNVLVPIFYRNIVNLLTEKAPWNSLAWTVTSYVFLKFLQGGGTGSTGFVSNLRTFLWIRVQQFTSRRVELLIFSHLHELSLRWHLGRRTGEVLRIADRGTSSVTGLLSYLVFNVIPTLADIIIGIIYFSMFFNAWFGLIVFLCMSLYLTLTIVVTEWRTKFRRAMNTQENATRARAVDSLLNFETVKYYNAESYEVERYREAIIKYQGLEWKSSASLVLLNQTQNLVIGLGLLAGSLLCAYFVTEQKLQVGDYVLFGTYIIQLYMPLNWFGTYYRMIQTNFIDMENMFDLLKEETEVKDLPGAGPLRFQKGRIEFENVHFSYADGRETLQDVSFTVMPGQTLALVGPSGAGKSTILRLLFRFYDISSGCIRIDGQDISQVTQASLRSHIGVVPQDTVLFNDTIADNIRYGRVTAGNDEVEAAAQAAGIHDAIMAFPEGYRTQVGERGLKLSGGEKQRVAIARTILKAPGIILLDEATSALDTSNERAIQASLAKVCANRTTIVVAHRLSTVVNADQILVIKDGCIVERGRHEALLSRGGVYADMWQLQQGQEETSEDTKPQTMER

Turning to `Cc1ccc(CSCC(=O)NCCCN2CCOCC2)cc1`, in test [1], the percent of DMSO control GFP is 100% (inactive). The figures for the GFP response vs DMSO in test [2] and in test [4] were 96.2% (inactive) and 92.7% (inactive), respectively. Moreover, the percent response of DMSO control in [3] was 95.4% (inactive). The GFP response, % of DMSO in [5] was 96.4% (inactive). Further, the double positive events in test [6] was found to be 67.8%. Further, the vesicle binding response in test [6] is 243% (inactive). The results for the inhibition in test [7], in test [10] and in test [14] were -4.6% (inactive), -6.22% (inactive) and -6% (inactive), respectively. For the same compound, the aptamer binding inhibition in test [8] was -4% (inactive). The response in test [9] was -1.57% (inactive); in [11], 1.78% (inactive). Besides, the binding (% of control) in test [12] was 104% (inactive). In addition, the efflux inhibition (fraction of control) in [13] was 0.33 (inactive). Moreover, the differentiation response in test [15] was 3.18% (inactive).
`O=c1[nH]c(=O)n([C@H]2C[C@H](O)[C@@H](CO)O2)cc1F`: in test [1], the percent of DMSO control GFP is 91.1% (inactive). Besides, the GFP response vs DMSO is 142% (active) in test [2]; 93.5% (inactive) in test [4]; 98.6% (inactive) in test [16]; 97.8% in test [16] (setting [21]); 99.2% in test [16] (setting [22]); 101% (inactive) in test [18]. The percent response of DMSO control in [3] was 101% (inactive). The values for the GFP response relative to DMSO in test [17], in test [17] (measured here: daughter cell gate response) and in [17] (measured here: mother cell gate response) were 97.3% (inactive), 96.6% and 97.2%, respectively. Moreover, the GFP response, % of DMSO in test [19] was 93.4% (inactive); in [19] (setting [21]), 93.7%; in test [19] (setting [22]), 93.7%. This compound showed a double positive events in test [6] of 72.9%. The vesicle binding response in test [6] was 155% (inactive). The inhibition in [7] is 4.52% (inactive); in test [10] it was 1.52% (inactive); in test [14] it was 11% (inactive). Moreover, the superoxide response (% of plate) in test [20] is 94.8% (inactive). Further, in test [8], the aptamer binding inhibition is 9% (inactive). Moreover, the response in test [9] was -2.6% (inactive); in test [11] it was -0.54% (inactive). In test [12], the binding (% of control) was 98% (inactive). Moreover, the efflux inhibition (fraction of control) in [13] is -0.38 (inactive). For the same compound, the differentiation response in [15] was -5.73% (inactive).
As to `Cc1cccc(N(C)C(=S)Oc2ccc3ccccc3c2)c1`, in test [1], the percent of DMSO control GFP is 94.4% (inactive). Further, the GFP response vs DMSO in test [2] is 114% (inactive); in [4], 78.7% (inactive). The percent response of DMSO control in [3] is 95.2% (inactive). The GFP response, % of DMSO in [5] is 97.5% (inactive). Moreover, the double positive events in [6] worked out at 86.4%. The inhibition in test [7] was -8.09% (inactive); in test [10], -3.34% (inactive); in [14] it was 8% (inactive). For the same compound, in test [20], the superoxide response (% of plate) is 87.4% (inactive). In test [8], the aptamer binding inhibition is 0% (inactive). Moreover, the response in test [9] is 11.2% (inactive); in test [11], 4.82% (inactive). Further, the binding (% of control) in [12] is 106% (inactive). Besides, the efflux inhibition (fraction of control) in test [13] is -0.38 (inactive). Besides, in test [15], the differentiation response is -1.64% (inactive).
For the compound `O=c1c2ccccc2nnn1Cc1cccc2ccccc12`, the percent of DMSO control GFP in test [1] is 89.1% (inactive). Moreover, the GFP response vs DMSO in test [2] was 105% (inactive); in test [4], 78.7% (inactive). In test [3], the percent response of DMSO control was 103% (inactive). This compound also had a double positive events in [6] of 61%. The vesicle binding response in test [6] was 217% (inactive). Also, the inhibition is -13.9% (inactive) in test [7], -7.09% (inactive) in test [10] and 13% (inactive) in [14]. For the same compound, in [20], the superoxide response (% of plate) is 103% (inactive). For the same compound, the aptamer binding inhibition in [8] was 1% (inactive). Besides, the figures for the response in [9] and in test [11] were -3.06% (inactive) and 3.28% (inactive), respectively. Also, the binding (% of control) in [12] was 99% (inactive). Moreover, the efflux inhibition (fraction of control) in test [13] was -0.2 (inactive). Moreover, the differentiation response in test [15] is -0.82% (inactive).
